Results reported in publication PMC4336329 (PLoS ONE, 2015).
The campaign covered roughly 310,000 compounds. About 14,000 (4.5%) showed an effect of 50% or more. Effects have a minus sign here. The full list was thinned out, with strong results kept by preference.

The compounds below were run against human ether-à-go-go-related gene (hERG) potassium channel (human, UniProt Q12809) (assay: primary screen, population patch clamp on CHO cells stably expressing hERG; higher = less effect of the substance).
Sequence of human ether-à-go-go-related gene (hERG) potassium channel (Q12809 whole entry, looked up): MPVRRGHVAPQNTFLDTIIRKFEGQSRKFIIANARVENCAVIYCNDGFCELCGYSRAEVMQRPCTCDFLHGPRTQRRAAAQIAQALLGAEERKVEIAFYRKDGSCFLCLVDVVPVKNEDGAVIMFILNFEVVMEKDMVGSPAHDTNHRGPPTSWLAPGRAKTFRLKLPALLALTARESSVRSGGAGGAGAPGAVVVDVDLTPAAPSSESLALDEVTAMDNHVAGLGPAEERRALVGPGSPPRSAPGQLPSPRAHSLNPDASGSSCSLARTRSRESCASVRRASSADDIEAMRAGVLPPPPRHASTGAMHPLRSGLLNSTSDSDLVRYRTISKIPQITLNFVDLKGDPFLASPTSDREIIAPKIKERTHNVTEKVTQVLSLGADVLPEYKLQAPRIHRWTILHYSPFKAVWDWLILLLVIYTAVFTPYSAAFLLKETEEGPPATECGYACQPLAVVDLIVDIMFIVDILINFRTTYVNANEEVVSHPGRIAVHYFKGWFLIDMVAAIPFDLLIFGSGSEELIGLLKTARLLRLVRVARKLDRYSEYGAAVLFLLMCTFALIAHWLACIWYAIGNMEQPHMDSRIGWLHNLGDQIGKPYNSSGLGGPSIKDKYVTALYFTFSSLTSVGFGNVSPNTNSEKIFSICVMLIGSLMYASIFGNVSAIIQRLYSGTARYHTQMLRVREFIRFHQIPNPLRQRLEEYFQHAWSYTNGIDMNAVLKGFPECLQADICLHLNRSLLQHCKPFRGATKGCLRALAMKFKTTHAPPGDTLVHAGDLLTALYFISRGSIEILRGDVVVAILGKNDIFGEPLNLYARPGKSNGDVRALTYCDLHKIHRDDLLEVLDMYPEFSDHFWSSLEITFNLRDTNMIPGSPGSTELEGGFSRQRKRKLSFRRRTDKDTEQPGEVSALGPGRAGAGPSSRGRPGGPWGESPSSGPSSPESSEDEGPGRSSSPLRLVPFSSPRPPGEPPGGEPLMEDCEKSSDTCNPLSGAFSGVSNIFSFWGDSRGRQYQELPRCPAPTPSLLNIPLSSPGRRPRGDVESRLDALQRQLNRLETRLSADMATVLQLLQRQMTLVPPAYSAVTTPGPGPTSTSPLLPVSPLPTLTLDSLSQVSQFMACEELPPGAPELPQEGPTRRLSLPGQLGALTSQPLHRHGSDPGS
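Note: peak tail current of the secondary pulse compared with the same well before compound.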

Row | Structure (SMILES) | hERG current change (%, negative = inhibition) at 10uM
1 | OC(C#CCN1CCCCC1)(c1ccccc1)c1ccccc1 | -24.6%
2 | O=c1cc[nH]c2c1ccc1cccnc12 | 21.5%
3 | O=[N+]([O-])c1ncn(C23CC4CC(CC(C4)C2)C3)n1 | -8.76%
4 | COc1ccc2[nH]c(=O)c(CN(CC3CCCO3)C(=S)Nc3cccc(C)c3)cc2c1 (stereo not shown) | 16.3%
5 | COc1ccc(O)c(CN2CCN(CCc3ccccc3)C(CCO)C2)c1 (stereo not shown) | -54.6%
6 | CC(C)C[C@H]1C(=O)N2CCC[C@H]2[C@]2(O)O[C@](NC(=O)C3C=C4c5cccc6[nH]c(Br)c(c56)C[C@H]4N(C)C3)(C(C)C)C(=O)N12.CS(=O)(=O)O (stereo partly shown) | 20.4%
7 | Cc1ccc([N+](=O)[O-])cc1Nc1nc(N2CCOCC2)nc(N2CCOCC2)n1 | -13.5%
8 | CC(C)C[C@H]1CN=C(Nc2ccccc2)N1CC1CCC(C(C)(C)C)CC1 (stereo partly shown) | -78.3%
9 | O=S(=O)(Nc1ccc2c(c1)nc1n2CCN(Cc2ccccc2)C1)c1ccc(Cl)cc1 | -2.38%
10 | Cc1cccc(C(=O)N2CCN(c3ncnc4c3cnn4-c3ccccc3)CC2)c1 | -19.4%
11 | Cc1nc(C(=O)NC2CCOCC2)sc1C1(C)CC(c2ccccc2)=NO1 (stereo not shown) | -19.8%
12 | CCCNc1c(NS(=O)(=O)c2ccc3c(c2)CCCC3)c(=O)oc2ccccc12 | 8.8%
13 | Cc1cc(=O)oc2cc(OC(C)C(=O)NCc3ccccn3)ccc12 (stereo not shown) | 9.03%
14 | CCOCCCn1c(SCC(=O)NCc2ccc3c(c2)OCO3)nc2ccccc2c1=O | -59%
15 | CCc1ccc(OCC(=O)O/N=C(\N)Cc2ccc([N+](=O)[O-])cc2)cc1 | -53.9%
16 | CCCCN(C)C(=O)c1nc2ccccn2c1CN1CCC[C@H]1CO | 3.21%
17 | COc1cc(CN2CCCC(N3CCN(c4ccc(F)cc4)CC3)C2)ccc1F (stereo not shown) | -64.4%
18 | C=CCn1c(O)c(N=Nc2ccccc2C)c2ccccc21 | 4.06%
19 | O=C(NCC(c1ccco1)N1CCCC1)c1ccc(Cl)c(S(=O)(=O)N2CCc3ccccc32)c1 (stereo not shown) | -51%
20 | Cc1ccc(-n2cc(CN3CCC(O)(c4ccccn4)CC3)c(-c3ccc(F)cc3)n2)cc1 | -56.7%
21 | COc1ccc(CCN(C)C(=S)Nc2ccc(SC(F)F)cc2)cc1OC | -74.7%
22 | COc1cccc(N2CCN(C(=O)c3ccc(CS(=O)Cc4ccccc4Cl)o3)CC2)c1 (stereo not shown) | -70.7%

Row | Structure (SMILES) | hERG current change (%, negative = inhibition) at 10uM
23 | COc1ccc(C2CC(c3ccc(Cl)cc3Cl)Nc3nc(N)nn32)cc1OC (stereo not shown) | -18.7%
24 | CCN(C(=O)c1ccco1)c1nc(-c2ccc(OC)cc2)cs1 | 8.13%
25 | COc1ccc2sc(-c3ccccc3OC)c(-c3ccc4c(c3)OCCO4)c2c1 | 17.2%
26 | O=C(c1ccc(N2CCN(C3CC(=O)N(c4ccc(F)cc4)C3=O)CC2)cc1)c1cccnc1 (stereo not shown) | -50.6%
27 | CCn1nc(C)cc1C(=O)N1CCCC(N(C)CCc2ccc(OC)c(OC)c2)C1 (stereo not shown) | -16.2%
28 | COc1ccc(N2C(=S)N(C(=O)c3ccccc3)C(=Nc3ccccc3)C2=Nc2ccccc2)cc1 | -3.16%
29 | CN(Cc1ccc2ccccc2c1)C(=O)c1ccc(C(F)(F)F)cc1 | 26.1%
30 | O=S(=O)(NCC(c1ccco1)N1CCN(c2ccc(F)cc2)CC1)c1ccc(F)cc1 (stereo not shown) | -0.721%
31 | CCN(CC)c1nc(-c2ccccc2)nc2ccccc12.Cl | -32.5%
32 | Cc1nn(C)c(C)c1S(=O)(=O)N(CC(=O)NCc1ccco1)c1ccc(C(C)C)cc1 | 16.6%
33 | Cc1cc(C(=O)N2CCc3ccccc3C2)n[nH]1 | 5.11%
34 | C/C(=N/NC(=O)c1cc(C(C)C)[nH]n1)c1cccs1 | 7.16%
35 | S=C(Nc1ccccc1Cl)NC1CC2CCCC(C1)N2C1CC1 (stereo not shown) | -23.8%
36 | FC(F)(F)c1cccc(N2CCN(Cc3ccoc3)CC2)c1 | -60.4%
37 | COc1cccc(CN2CCN(Cc3nc(C(C)C)cs3)CC2CCO)c1 (stereo not shown) | -73.7%
38 | CCOc1ccccc1CN1CCC(Oc2cccc(C(=O)NCCOC)c2)CC1 | -30.8%
39 | Cn1c(=O)c2c([nH]c(=S)n2Cc2ccc(Cl)cc2)n(C)c1=O | 17%
40 | O=C(CN1CCC(n2nnc3cc(F)ccc32)CC1)NC1CCCCC1 | -32.8%
41 | CCN(CC(=O)Nc1ccccc1C(F)(F)F)C(=O)/C=C/c1ccc(Cl)c([N+](=O)[O-])c1 | 10.1%
42 | CCC(C)(C)c1ccc(OCCCC[n+]2cccc(C)c2C)c(C(C)(C)CC)c1.[Br-] | -75.8%
43 | COc1ccc(CNC(=O)Cc2cccs2)cc1 | 15%
44 | COc1ccc(C(=O)NC(C)c2ccncc2)cc1S(=O)(=O)N(C)Cc1ccccc1 (stereo not shown) | -61%

Row | Structure (SMILES) | hERG current change (%, negative = inhibition) at 10uM
45 | O=C(CC(C(=O)N1CCc2ccccc21)n1ccnc1)NCc1ccccc1 (stereo not shown) | -26.5%
46 | Cc1cc2nc3c(nc2cc1C)CCCC3 | 15.9%
47 | C#CCn1ccc(O)c(Cc2c(F)cccc2Cl)c1=O | 8.2%
48 | CCN(CC(=O)Nc1c(F)cccc1F)C(=O)CCOc1ccc(C)cc1 | -2.71%
49 | COc1cc(OC)c(C(=O)NNC(=S)NC2CCCCC2)cc1OC | 16.6%
50 | O=C(NCc1ccccc1OC(F)(F)F)C1CCC(=O)N(Cc2cccc(F)c2)C1 (stereo not shown) | -12.4%
51 | CCC1CCCCN1CCCNC(=O)CN1C(=O)CSc2ccc(S(=O)(=O)N3CCC(C)CC3)cc21 (stereo not shown) | -9.76%
52 | COc1ccc(Cn2c(=O)[nH]c3cc(C(=O)N4CCN(c5ccccc5)CC4)ccc3c2=O)cc1 | 9.23%
53 | O=C(O)CN1c2cccc3cccc(c23)S1(=O)=O | 32.4%
54 | COc1ccc(S(=O)(=O)Cc2ccc(C(=O)N3CCN(c4ccccn4)CC3)o2)cc1 | -27.9%
55 | c1ccc2c(NC3CCCC3)nnc(NC3CCCC3)c2c1 | -74.9%
56 | CCOC(=O)N1CCN(C(=O)c2cc3cc(F)ccc3[nH]2)CC1 | -19.8%
57 | COc1ccccc1OCC(=O)Nc1cccc(S(=O)(=O)NC2=NCCCCC2)c1 | -4.65%
58 | CCN(CC)S(=O)(=O)c1ccc2c(c1)CC(C(=O)N1CCCC1)N2C(C)=O (stereo not shown) | 1.51%
59 | O=C(O)c1cc([N+](=O)[O-])ccc1NCc1ccccn1 | 12.7%
60 | CSCC(=O)N1CCCC(CNC(=O)c2ccc(-c3ccccc3)cc2)C1 (stereo not shown) | -28.5%
61 | O=C(Nc1ncc(Cc2ccccc2)s1)C1=NCCN1 | 6.81%
62 | COc1ccc(O)c(C(=O)c2cnc3c(c2)c(-c2ccc(F)cc2)c(C#N)c(=O)n3C)c1 | 12.6%
63 | O=c1cccc2n1CC1CC2CN(c2ncnc3c2cnn3-c2ccccc2)C1 (stereo not shown) | -30%
64 | O=C(COC(=O)CNS(=O)(=O)c1ccccc1)NC12CC3CC(CC(C3)C1)C2 | -18%
65 | NS(=O)(=O)c1ccc(NCc2ccccc2OCc2ccccc2F)cc1 | -2.39%
66 | Oc1cccc2ccc(Nc3ccccn3)nc12 | -53.6%

Row | Structure (SMILES) | hERG current change (%, negative = inhibition) at 10uM
67 | O=C(CN1C2=NCCCN2c2ccccc21)c1cccs1 | -18.4%
68 | CCN1C(=O)[C@H]2[C@@H](c3ccc(C)cc3)N3C(=O)N(c4cccc(F)c4)C(=O)[C@@]3(C)[C@H]2C1=O | 3.13%
69 | Cc1ccc(S(=O)(=O)N2[C@@H](c3ccccc3)C(C(=O)O)=CC[C@H]2c2ccc(Cl)cc2)cc1 | 18.6%
70 | O=C(CN1C(=O)NC2(CCCCCC2)C1=O)N1CCN(c2ccccc2)CC1 | -2.9%
71 | COc1cccc(C(=O)Nc2cccc(-c3nnc(-c4ccco4)o3)c2)c1 | -51.4%
72 | Cc1ccc(Cl)cc1N1CCN(C(=O)C2(S(=O)(=O)c3ccc(Cl)cc3)CC2)CC1 | -6.38%
73 | COc1ccc(-c2nc(CN3CCN(C(=O)c4ccco4)CC3)c(C)o2)cc1OC | 1.8%
74 | OCC[C@H]1C[C@H](O)[C@@H](O)[C@@]2(OCc3ccccc32)O1 | 8.35%
75 | O=C(CC1N=C2c3ccccc3N=C(SCc3ccccc3Cl)N2C1=O)NCc1ccco1 (stereo not shown) | -47%
76 | CCOCCCNC(=O)/C(C#N)=C/c1ccccc1F | 23.5%
77 | CCC(C)NC(=O)CSc1nnc(-c2ccncc2)n1-c1ccc(OC)cc1 (stereo not shown) | -0.947%
78 | Cc1ccc2cc(CNCCc3ccccc3C)c(=O)[nH]c2c1 | -69.7%
79 | Cc1ccc(OCC(O)CN2CCOCC2)c(C)c1.Cl (stereo not shown) | 20.2%
80 | O=S(=O)(c1ccc(N2CCOCC2)cc1)N1CCOCC1 | -5.96%
81 | Cc1ccccc1-c1nnc(CS(=O)(=O)c2ccccc2)o1 | -19.2%
82 | Cc1cc(C)c(NC(=O)CCCN2CCOCC2)c(C)c1 | 13.1%
83 | O=C(O)/C=C/C(=O)N1CCN(Cc2ccc3c(c2)OCO3)CC1 | 4.54%
84 | COc1ccc(S(=O)(=O)N2CCOCC2)cc1NC(=O)CSc1cccc[n+]1[O-] | -3%
85 | COc1cc2c(cc1OC)CN(C(=O)c1sc(-c3cnccn3)nc1C)CC2 | 0.572%
86 | Cc1ccc(SCCNC(=O)c2ccccc2)cc1 | -0.806%
87 | CCn1c(SCC(=O)N/N=C/C=C\c2ccccc2[N+](=O)[O-])nc2ccccc21 | -63.8%
88 | O=C(Nc1cccc(Cl)c1)Nc1cc(S(=O)(=O)N2CCOCC2)ccc1N1CCCC1 | -38.9%
